# Screening data: PubChem BioAssay, Buhrlage Lab, Dana-Farber Cancer Institute and Novartis Institutes for BioMedical Research (Cambridge, Mass)
# Hits are enriched below; roughly 12% of the tested compounds scored in any of these assays.
# OTUD3 inh: human OTUD3 deubiquitinase inhibition. purified OTUD3, Ub-rhodamine fluorescence, 2 h. inhibition, % at 25 µM. 0.7% of 47,000 active. Q5T2D3
# USP28 block: inhibitors of human USP28 deubiquitinase. purified USP28, Ub-rhodamine cleavage fluorescence, 30 min. inhibition, % at 25 µM. 3% of 47,000 active. AID 1645857. Q96RU2
# Target sequence (Q96RU2 whole entry, looked up): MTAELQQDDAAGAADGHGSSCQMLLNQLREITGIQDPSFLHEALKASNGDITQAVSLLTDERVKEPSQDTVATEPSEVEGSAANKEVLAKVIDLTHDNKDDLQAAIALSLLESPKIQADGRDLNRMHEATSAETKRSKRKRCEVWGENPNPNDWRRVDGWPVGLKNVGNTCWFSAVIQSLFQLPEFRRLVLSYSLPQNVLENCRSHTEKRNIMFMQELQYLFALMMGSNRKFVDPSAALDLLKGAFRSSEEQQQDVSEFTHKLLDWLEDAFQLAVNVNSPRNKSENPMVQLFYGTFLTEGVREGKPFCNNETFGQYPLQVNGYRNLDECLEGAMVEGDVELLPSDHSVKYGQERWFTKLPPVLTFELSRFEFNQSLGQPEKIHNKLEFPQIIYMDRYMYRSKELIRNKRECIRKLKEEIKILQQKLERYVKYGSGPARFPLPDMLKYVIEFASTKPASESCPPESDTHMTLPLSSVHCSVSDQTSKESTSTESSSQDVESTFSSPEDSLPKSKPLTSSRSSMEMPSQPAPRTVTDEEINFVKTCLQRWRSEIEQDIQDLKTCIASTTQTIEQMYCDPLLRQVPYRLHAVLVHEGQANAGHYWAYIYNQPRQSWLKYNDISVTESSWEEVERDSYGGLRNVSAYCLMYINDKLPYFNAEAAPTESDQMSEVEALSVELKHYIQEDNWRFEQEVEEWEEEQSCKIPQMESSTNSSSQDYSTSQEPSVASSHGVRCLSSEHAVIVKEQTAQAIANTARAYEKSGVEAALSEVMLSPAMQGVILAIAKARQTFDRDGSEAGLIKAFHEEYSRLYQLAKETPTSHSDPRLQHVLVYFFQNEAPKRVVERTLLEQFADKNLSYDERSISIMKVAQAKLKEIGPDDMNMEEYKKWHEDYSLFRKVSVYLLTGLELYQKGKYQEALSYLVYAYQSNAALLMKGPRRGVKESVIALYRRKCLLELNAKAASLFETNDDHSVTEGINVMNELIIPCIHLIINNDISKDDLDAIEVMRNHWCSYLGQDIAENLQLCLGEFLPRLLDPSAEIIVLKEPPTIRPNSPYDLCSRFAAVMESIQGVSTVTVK
# USP30 inh: human USP30 deubiquitinase inhibition; Q70CQ3; 5.3% of 47,000 active; inhibition, % at 25 µM; purified USP30, Ub-rhodamine cleavage fluorescence; AID 1645860
# USP17 inh: blocks human USP17 ubiquitin-rhodamine cleavage. A8MUK1. purified USP17, Ub-rhodamine cleavage fluorescence, 3 h. inhibition, % at 50 µM. 6.5% of 47,000 active
# Numbers stand for hits; i = inactive; nt = no result shown. No stated cut-off is given here; in the data, active means inhibition above about 30%; inactive means the rest.
SMILES,OTUD3 inh,USP28 block,USP30 inh,USP17 inh
Brc1nsc2nc3c(cc12)CCCCC3,i,i,i,i
Cc1ccccc1-n1ncc(C(=O)Nc2cccc(C#N)c2)c1C1CC1,i,41.7,i,i
CC(Nc1ccccc1N1CCOCC1)C(=O)Nc1cc(C(F)(F)F)ccc1N1CCOCC1 (stereo unspecified),i,i,i,i
O=C(NCc1ccccc1)c1cc(N2CCCC2)n2nccc2n1,i,i,i,i
Cc1cc(N2CCOCC2)nc2ccc(NC(=O)CCC(=O)NCCc3ccc(Cl)cc3)cc12,i,i,i,i
COc1ccccc1CNC(=O)CCn1c(=O)c2ccccc2n(Cc2ccccc2C#N)c1=O,i,i,i,40
COc1cc(OC)cc(C(=O)Nc2n[nH]c(C)c2-c2cccc(C)c2)c1,i,i,i,i
COc1ccccc1NC(=O)C1=C(C)Nc2nc3ccccc3n2C1c1cccc(C)c1 (stereo unspecified),i,i,i,i
Cc1cccc(-c2nnn3c2nc(NCC2CCCO2)c2ccccc23)c1 (stereo unspecified),i,i,66,58
O=C(CSc1cc(N2CCCCC2)ncn1)NC1CCCC1,i,i,i,i
COc1ccccc1-c1coc2cc(OC(=O)c3ccc(C(C)(C)C)cc3)ccc2c1=O,i,i,i,i
NS(=O)(=O)c1ccc(CCNC(=O)c2nc(-c3ccccc3)n(-c3ccccc3)n2)cc1,i,i,i,i
COc1ccc2cc(C(C)C(=O)NCc3cccc(NS(N)(=O)=O)c3)ccc2c1 (stereo unspecified),i,i,41.8,i
Cc1cccc(NC(=O)c2nc(N3CCOCC3)c3cnn(C)c3n2)c1,i,i,42,44
C=C1C(=O)O[C@@H]2C(=O)O[C@@H](CCCCCCCC)[C@H]12,i,i,i,i
Cc1cc(C)n(CCC(=O)N2CCc3[nH]nc(-c4ccccc4)c3C2)n1,i,i,i,i
CCOC(=O)c1ccc2nc(NC(=O)Cc3cccc4ccccc34)sc2c1,i,i,36,i
COc1cc(CO)cc2c1C(=O)c1c(O)cc(O)cc1C2=O,i,i,i,i
CCOC(=O)c1ccc(NC(=O)COc2cccc3c2CCN(CC)C3=O)cc1,i,69,i,i
COc1cccc(CC(=O)Nc2cc(F)c3nc(N4CCOCC4)ccc3c2)c1,i,36.1,i,57.7
O=C(Cc1noc2ccccc12)NCC(=O)Nc1ccc(Cl)cc1,i,i,i,77
Cc1cc(=O)n(C)c2c(O)c3c(cc12)c(C)cc(=O)n3C,57,70,i,77
CC(C)(C)c1ccc(C(=O)Nc2ccc(O)c(-c3nc4cnccc4o3)c2)cc1,i,i,i,i
COc1ccc(NC(=O)Cn2cc(C(=O)c3ccc(OC)cc3)c(=O)c3cc4c(cc32)OCCO4)cc1,i,i,i,i
CCc1ccc(C(=O)N2CCCn3c(CN4CCCCC4)nnc3C2)cc1,i,i,i,i
SMILES,OTUD3 inh,USP28 block,USP30 inh,USP17 inh
Cc1nn(CC(=O)N2N=CCC2(O)C(F)(F)F)cc1[N+](=O)[O-] (stereo unspecified),i,i,i,i
Cc1cc(NC(=O)CSc2nccn2-c2ccc(F)cc2)no1,i,i,i,i
O=C(c1ccc2onc(-c3csc(-c4cccnc4)n3)c2c1)N1CCCC1,i,nt,nt,i
COc1ccc(OC)c(C2CCCN2Cc2nc(N)nc(N)n2)c1 (stereo unspecified),i,i,i,i
Cc1ccc(S(=O)(=O)N2CCN(c3c(C)n(C)c(=O)n(C)c3=O)CC2)cc1C,i,i,37,i
CO[C@@H]1C(=O)Nc2ccc(/C=C/[C@]3(C)CCC(=O)[C@@H](C)C3)c(O)c2[C@@]1(O)c1ccccc1,i,i,i,i
CC(C)Cc1nc(C(N)=O)c2[nH]c(=O)n(CC3CCCO3)c2n1 (stereo unspecified),i,i,i,i
CC1(O)CC(=O)c2c(cc3cc(O)cc(O)c3c2O)C1 (stereo unspecified),75,68,i,77
Cc1c(C(=O)Nc2ccc(Oc3ccccc3)cc2)nnn1-c1cccc(Cl)c1,i,50,i,i
CC(C)=CCc1c2c(c3occ(-c4ccc(O)cc4)c(=O)c3c1O)C=CC(C)(C)O2,43.6,41.5,56.5,90.6
O=C(CCc1ccccc1F)N1CCCC(c2[nH]nc3nccnc23)C1 (stereo unspecified),i,i,i,i
CCOCCCNC(=O)c1cc2c(=O)n3cccc(C)c3nc2n1Cc1ccccc1,i,i,44,41
CC(=O)c1ccc(NC(=O)CN2C(=O)C(O)(c3cccc(F)c3)c3ccccc32)cc1 (stereo unspecified),i,i,i,i
COc1cc(C(=O)Oc2ccc3ccc(=O)oc3c2)cc(OC)c1OC,i,i,45.0,i
O=C(C1CC1)N1CCc2cc(-c3csc(NC(=O)C4(c5ccc(Cl)cc5)CCC4)n3)ccc21,i,i,i,i
Cc1ccc(-c2cn(CC(=O)NCc3cccc(F)c3)c(=O)o2)cc1,i,i,55.7,77.0
COc1ccc(OCC(=O)Nc2ccc3c(c2)CCC(=O)N3Cc2ccccc2)cc1,i,i,32,i
COCCCn1c(C(=O)NCCc2ccccc2)cc2c(=O)n3cccc(C)c3nc21,i,i,i,71
COC(=O)c1ccc(COC(=O)c2cc(C)nc3ccccc23)cc1,i,i,i,i
N[C@@H]1C[C@@H](Oc2cccc(F)c2)[C@H](O)[C@H]1N1CCOCC1,i,i,i,i
CC1=C[C@H]2N(c3ccc(C)cc31)[C@H](C(=O)c1cccs1)[C@@H](C(=O)c1ccc(F)cc1)[C@]21C(=O)Nc2ccccc21,i,i,i,59
O=C1CCSc2ccc(S(=O)(=O)CCC(=O)N3CCc4ccccc4C3)cc2N1,i,i,i,39
O=C(Nc1cc(-c2cccnc2)no1)c1ccc2c(c1)OCO2,i,i,i,i
O=C(Nc1ccc(Cc2ccncc2)cc1)c1ccccc1Br,i,i,i,i
O=C1CN(Cc2ccccc2F)S(=O)(=O)c2ccccc2N1Cc1ccccc1F,i,i,i,i
SMILES,OTUD3 inh,USP28 block,USP30 inh,USP17 inh
O=C(CSc1nc2ccccc2[nH]1)N1CCN(S(=O)(=O)/C=C/c2ccccc2)CC1,i,i,31,36
CC(=O)Nc1cccc(NC(=O)c2sc3nc(-c4ccccc4)cn3c2C)c1,i,nt,nt,46.7
Cc1ccccc1-c1nc(Cn2ccnc2C)no1,i,32,i,i
Cc1ccc(NC(=O)c2nnn(-c3ccccc3Br)c2C)cc1C,i,84,i,i
Cc1cccc(C(=O)OCC(=O)Nc2ccc3[nH]c(=O)[nH]c3c2)c1,32,48,77,57
Cc1ccc(-c2n[nH]c3c2C(c2ccccc2F)N(c2ccccc2)C3=O)cc1 (stereo unspecified),i,i,55,69
CS(=O)(=O)c1cccc(C(=O)Nc2sc3c(c2C(N)=O)CCCCC3)c1,i,i,i,i
O=C(NCc1cccc(NC(=O)C2CC2)c1)Nc1cccc2ccccc12,42,i,i,54
NC(N)=NCCCC(=O)N1C[C@@H]2c3nccn3-c3ccccc3[C@@H]2C1,i,i,i,i
COc1ccccc1CNC(=O)c1[nH]nc2c1CCc1ccccc1-2,i,i,i,i
